Inconclusive results are not listed. A call without a number means that no potency is given here. Active and inactive are the calls of the source. Calls follow the shape of the dose curve; as a rule, active = well fitted inhibition curve with a large enough effect; inconclusive = small, poorly fitted or top-dose-only effect; inactive = no such curve, though single readings can be large or run the other way.

Experiment [1] concerns Zika virus NS2B-NS3 protease (unlinked complex). The experiment is described as follows: Primary screen GU Rhodamine qHTS for Zika virus inhibitors: Unlinked NS2B-NS3 protease assay (AID 1347159). Also: nearly all actives have a fitted effect of over 60% in size. Also: potency is read from the fitted curve at half-maximal effect. In short, it runs like this: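 In dose–response format, inhibition of unlinked protease (25 nM) was measured with 1.5 microM bis-peptide Rhodamine110 substrate. Aprotinin served as the intraplate control.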
In general terms: qHTS replaces the single test concentration by a dilution series.

Experiment [2] deals with Zika virus NS2B-NS3 protease (linked construct). Nature of the experiment: Primary screen NINDS Rhodamine qHTS for Zika virus inhibitors (AID 1347160). Also: nearly all actives have a fitted effect of over 55% in size. In short, it runs like this:
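Each compound, titrated, sat 15 min with 25 nM linked protease before 1.5 microM Rhodamine110 substrate went in. Fluorescence gain over the next 15 min, in pH 8.0 Tris with Tween 20, gave Hill-fitted curves.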

Turning to `CC(C)C[C@H](CC(=O)NO)C(=O)N[C@@H](Cc1ccc2ccccc2c1)C(=O)N[C@@H](C)C(=O)NCCN`, the Potency entry in experiment [1] and in experiment [2] was “inactive” throughout.

On to `CC(C)=CCC[C@](C)(O[C@@H]1O[C@H](CO)[C@@H](O)[C@H](O)[C@H]1O)[C@H]1CC[C@]2(C)[C@@H]1[C@H](O)CC1[C@@]3(C)CC[C@H](O)C(C)(C)C3[C@@H](O[C@@H]3O[C@H](CO)[C@@H](O)[C@H](O)[C@H]3O)C[C@]12C` (stereo partly specified), for which the Potency result in experiment [1] and in experiment [2] was “inactive” each time.

With `CC(O)CCC1C(CO[C@@H]2O[C@H](CO)[C@@H](O)[C@H](O)[C@H]2O)CC(O)CC1(C)C` (stereo partly specified), the Potency result in experiment [1] and in experiment [2] was “inactive” throughout.

`OCc1ccc(O[C@@H]2O[C@H](CO)[C@@H](O)[C@H](O)[C@H]2O)cc1`: the Potency result in experiment [1] and in experiment [2] was “inactive” throughout.

As for `CC1(C)CC[C@]2(C(=O)O[C@@H]3O[C@H](CO)[C@@H](O)[C@H](O)[C@H]3O)CC[C@]3(C)C(=CCC4[C@@]5(C)C[C@@H](O)[C@H](O)[C@](C)(C(=O)O)C5CC[C@]43C)C2C1O` (stereo partly specified), the Potency entry in experiment [1] and in experiment [2] was “inactive” throughout.

`CC(=O)OC1C[C@]2(C)C(O)CC(C)=C[C@H](OC(=O)c3ccc(O)cc3)C2[C@]1(O)C(C)C` (stereo partly specified): the Potency entry in experiment [1] and in experiment [2] was “inactive” throughout.

Consider `C=C1C(=O)O[C@@H]2C[C@H](C)[C@@]3(O)C=C(C(C)=O)[C@]4(CC3C[C@H]12)C(=O)O[C@H]1C[C@@H](C)C(CCC(C)=O)=CC[C@H]14` (stereo partly specified), for which the Potency result in experiment [1] and in experiment [2] was “inactive” throughout.

As to `CN(CCc1ccc(Nc2ncc(-c3cccnc3)s2)cc1)Cc1ccccc1`, the Potency result in experiment [1] and in experiment [2] was “inactive” in each case.

With `CC1=CCC(C(C)(C)O[C@@H]2O[C@H](CO[C@@H]3O[C@@H](C)[C@H](O)[C@@H](O)[C@H]3O)[C@@H](O)[C@H](O)[C@H]2O)CC1` (stereo partly specified), the Potency entry in experiment [1] and in experiment [2] was “inactive” throughout.

As for `C=C1C[C@]23C[C@H]1[C@@H](O)C[C@H]2[C@@]12C=C[C@H](O)[C@@](C)(C(=O)O1)[C@H]2[C@@H]3C(=O)O`, the Potency result in experiment [1] and in experiment [2] was “inactive” each time.

Regarding `O=S(=O)(NCC1CC1)c1ccc(Nc2nccc(N3CCCc4cc(O)ccc43)n2)cc1`, in experiment [1], the Potency was 39.8 µM (active). In experiment [2], the Potency result is “inactive”.

For `CC(=O)C1=C(C)N(c2cccc(C(F)(F)F)c2)C(=O)N[C@H]1c1ccc(C#N)nc1`, the Potency entry in experiment [1] and in experiment [2] was “inactive” each time.

As for `C=CC(=O)Nc1cccc(CN2C(=O)N(c3c(Cl)c(OC)cc(OC)c3Cl)Cc3cnc(NCCCCN(CC)CC)nc32)c1`, the Potency entry in experiment [1] and in experiment [2] was “inactive” throughout.

(Values after PubChem BioAssay (NCATS).)
